Measured values: PubChem BioAssay (EPA / NIEHS)
Values joined by “and” are separate entries in the source; they are usually repeats but may differ in a detail not shown here. Equal values may be shown once. Records with an inconclusive call do not appear. Active and inactive are the calls of the source. How the source made its calls, unless noted: active means hit-call score of the fitted dose curve at least 0.9, where 1 is the maximum; inactive means score below 0.9.

What was measured:
[1] = TOX21_p53_BLA_p2_viability: Viability Assessment in the Tox21 HCT-116 p53 Agonism Beta-lactamase Assay, Phase 2 (AID 2283591; active means hit-call score of the fitted dose curve at least 0.9, where 1 is the maximum;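 further: compound exposure lasted 16 h at 37 °C; actives lower the ATP signal meaning cytotoxicity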)
Summary of the method: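 HCT-116 p53-bla cells (4000/well) rested 5 h at 37C, then received compounds in DMSO (217-fold dilution) for 16 h at 37C, 5% CO2. After the CCF4 read, CellTiter-Glo was added; ATP luminescence was read after 30 min at room temperature.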

[2] = target: Cellular tumor antigen p53 (Homo sapiens) (UniProt P04637); assay: TOX21_p53_BLA_p2_ratio: Tox21 HCT-116 p53 Agonism Beta-lactamase Assay, Ratio, Phase 2 (AID 2283592; active means hit-call score of the fitted dose curve at least 0.9, where 1 is the maximum)
Summary of the method: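 HCT116 cells carrying a p53-responsive beta-lactamase reporter were plated, incubated 5 h at 37C, then dosed with compounds in DMSO (217-fold dilution) for 16 h. CCF4-AM substrate was added for 2 h at room temperature; the 460/530 nm emission ratio gave gain-of-signal activity relative to DMSO.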

[3] = TOX21_p53_BLA_p3_viability: Viability Assessment in the Tox21 HCT-116 p53 Agonism Beta-lactamase Assay, Phase 3 (AID 2283593; active means hit-call score of the fitted dose curve at least 0.9, where 1 is the maximum;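 further: cells exposed to compound for 16 h before reading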)
Summary of the method: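 HCT-116 cells (4000/well) rested 5 h at 37C, then got DMSO compounds by pin tool (217-fold dilution) for 16 h at 37C, 5% CO2. After the bla read, CellTiter-Glo was added and luminescence read at 30 min, room temperature.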

[4] = target: Cellular tumor antigen p53 (Homo sapiens) (UniProt P04637); assay: TOX21_p53_BLA_p3_ratio: Tox21 HCT-116 p53 Agonism Beta-lactamase Assay, Ratio, Phase 3 (AID 2283596; active means hit-call score of the fitted dose curve at least 0.9, where 1 is the maximum)
Summary of the method: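 HCT116 p53-bla cells (4000/well) given compound in DMSO (217-fold dilution) after 5 h, incubated 16 h at 37C. CCF4-AM substrate 2 h at room temperature; 460/530 nm emission ratio, gain fitted against DMSO.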

[5] = TOX21_p53_BLA_p4_viability: Viability Assessment in the Tox21 HCT-116 p53 Agonism Beta-lactamase Assay, Phase 4 (AID 2283597; active means hit-call score of the fitted dose curve at least 0.9, where 1 is the maximum;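 further: hits lower the luminescence signal meaning cytotoxicity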)
Summary of the method: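 HCT116 p53-bla cells (4000/well) rested 5 h at 37C, then received compounds in DMSO (217-fold dilution) for 16 h at 37C, 5% CO2. CellTiter-Glo was added after the CCF4-AM read, and luminescence was read after 30 min at room temperature.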

[6] = target: Cellular tumor antigen p53 (Homo sapiens) (UniProt P04637); assay: TOX21_p53_BLA_p5_ratio: Tox21 HCT-116 p53 Agonism Beta-lactamase Assay, Ratio, Phase 5 (AID 2283599; active means hit-call score of the fitted dose curve at least 0.9, where 1 is the maximum)
Summary of the method: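 HCT-116 cells carrying a p53-inducible beta-lactamase reporter were seeded at 4000 cells/well and dosed after 5 h with compound in DMSO (217-fold dilution). After 16 h at 37C, CCF4-AM substrate was added for 2 h, and the 460/530 nm emission ratio was scored as gain-of-signal versus DMSO.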

[7] = TOX21_p53_BLA_p5_viability: Viability Assessment in the Tox21 HCT-116 p53 Agonism Beta-lactamase Assay, Phase 5 (AID 2283600; active means hit-call score of the fitted dose curve at least 0.9, where 1 is the maximum)
Summary of the method: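 Cells were plated at 4000/well, rested 5 h at 37C, then given compounds in DMSO (217-fold dilution) for 16 h at 37C, 5% CO2. Following the CCF4-AM beta-lactamase read, CellTiter-Glo was added and luminescence was read after 30 min at room temperature.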

[8] = target: Cellular tumor antigen p53 (Homo sapiens) (UniProt P04637); assay: TOX21_p53_BLA_p4_ratio: Tox21 HCT-116 p53 Agonism Beta-lactamase Assay, Ratio, Phase 4 (AID 2283601; active means hit-call score of the fitted dose curve at least 0.9, where 1 is the maximum)
Summary of the method: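 HCT116 cells carrying an inducible beta-lactamase reporter were plated at 4000 cells/well, rested 5 h, then exposed to compounds in DMSO (217-fold dilution) for 16 h at 37C. CCF4-AM substrate was loaded 2 h at room temperature; 460/530 nm emission ratio scored gain-of-signal versus DMSO.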

[9] = CCTE_Shafer_MEA_acute_spike_number: CCTE's Neural Acute Assay for Total Number of Spikes, Shafer Lab (AID 2284008);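 further: curve fitted for decrease in spike count so AC50 reflects inhibitors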
Summary of the method: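 Primary rat cortical neurons on 16-electrode MEA wells; on DIV 13 or 15, 40-min baseline then 40-min recording with compound (0.03-40 uM) at 37 C. Spikes detected at 8x rms noise; percent change versus baseline, DMSO as negative control.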

[10] = CCTE_Shafer_MEA_acute_firing_rate_mean: CCTE's Neural Acute Assay for Mean Firing Rate, Shafer Lab (AID 2284009);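 further: analyzed for loss of signal so actives lower firing rate relative to DMSO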
Summary of the method: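 Read-out: well-mean spike rate (spikes/recording length/electrodes), % change from 40 min pre-dose baseline to 40 min with compound. Rat cortical cultures, DIV 13 or 15, 37 C; 0.03-40 uM; DMSO as negative control.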

[11] = CCTE_Shafer_MEA_acute_burst_duration_mean: CCTE's Neural Acute Assay for Mean Burst Duration, Shafer Lab (AID 2284014);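 further: hits are decreases in mean burst duration relative to DMSO controls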
Summary of the method: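 Primary rat cortical neurons on 16-electrode MEA wells, treated on DIV 13 or 15 with compound (0.03-40 uM; ≥3 wells each). 40-min baseline and 40-min exposure recordings at 37 C; percent change in mean burst duration per well versus DMSO.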

[12] = CCTE_Shafer_MEA_acute_per_burst_spike_number_mean: CCTE's Neural Acute Assay for Average Number of Spikes Per Burst, Shafer Lab (AID 2284015);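 further: hits are decreases in mean spikes per burst versus baseline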
Summary of the method: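 Primary rat cortical neurons on 48-well MEA plates, treated on DIV 13 or 15 at 0.03-40 uM. Spontaneous activity recorded 40 min before and 40 min after compound at 37 C; percent change in mean spikes per single-electrode burst per well, fitted in the loss direction versus DMSO.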

[13] = CCTE_Shafer_MEA_acute_interburst_interval_mean: CCTE's Neural Acute Assay for Mean Interburst Interval, Shafer Lab (AID 2284016);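 further: percent change of mean interburst interval versus each well's own pre-dose baseline; curves fitted for decrease in interburst interval relative to DMSO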
Summary of the method: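 Primary rat cortical neurons on 16-electrode MEA wells were recorded 40 min at baseline on DIV 13 or 15, then 40 min after compound (0.03-40 uM), at 37 C. Value is percent change in mean interburst interval per well, DMSO as negative control.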

[14] = CCTE_Shafer_MEA_acute_burst_percentage_mean: CCTE's Neural Acute Assay for Percentage of Spikes in a Burst, Shafer Lab (AID 2284017);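 further: curve fitted for loss of signal so potency reflects decreased burst percentage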
Summary of the method: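 Primary rat cortical neurons on 16-electrode MEA wells; 40 min baseline recorded at DIV 13 or 15, then 40 min after compound (0.03-40 uM) at 37 C. Well-mean fraction of spikes in single-electrode bursts; percent change from baseline, DMSO as negative control.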

[15] = CCTE_Shafer_MEA_acute_burst_percentage_std: CCTE's Neural Acute Assay for Standard Deviation of Burst Percentage, Shafer Lab (AID 2284018);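 further: fitted in the negative direction so actives lower burst percentage SD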
Summary of the method: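 Primary rat cortical neurons on 16-electrode MEA wells were recorded 40 min at baseline (DIV 13 or 15), then 40 min after compound (0.03-40 uM), at 37 C. Well value is SD across electrodes of spikes-in-bursts/total spikes; endpoint is percent change, DMSO-referenced.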

[16] = CCTE_Shafer_MEA_acute_per_network_burst_spike_number_mean: CCTE's Neural Acute Assay for Average Number of Spikes in a Network Burst, Shafer Lab (AID 2284019)
Summary of the method: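 Primary rat cortical neurons on 16-electrode MEA wells, DIV 13 or 15, 37 C; 40-min baseline then 40-min recording with compound (0.03-40 uM). Spikes per network burst (total spikes/number of bursts) expressed as percent change from baseline, DMSO reference.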

[17] = CCTE_Shafer_MEA_acute_per_network_burst_spike_number_std: CCTE's Neural Acute Assay for Standard Deviation of Number of Spikes in a Network Burst, Shafer Lab (AID 2284020);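 further: fitted for decrease in spike-number SD versus DMSO so actives lower it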
Summary of the method: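 Primary rat cortical neurons on 48-well MEAs (16 electrodes/well) recorded at DIV 13 or 15: 40-min baseline, then 40 min with compound (0.03-40 uM), 37 C. Value is percent change in SD of spikes per network burst, relative to DMSO.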

[18] = CCTE_Shafer_MEA_acute_per_network_burst_electrodes_number_mean: CCTE's Neural Acute Assay for Mean Number of Electrodes in a Network Burst, Shafer Lab (AID 2284021);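 further: curves fitted for decreases only so hits reduce electrodes per burst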
Summary of the method: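 Rat primary cortical neurons on 16-electrode MEA wells were recorded 40 min at baseline on DIV 13 or 15, then 40 min after compound (0.03-40 uM), at 37 C. Value is percent change per well, fitted in loss direction versus DMSO.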

[19] = CCTE_Shafer_MEA_acute_network_burst_percentage: CCTE's Neural Acute Assay for Percentage of Network Bursts, Shafer Lab (AID 2284022);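 further: curves fitted for loss so actives lower network burst percentage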
Summary of the method: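 Primary rat cortical neurons on 16-electrode MEA wells, treated on DIV 13 or 15 with compound (0.03-40 uM); 40-min baseline and 40-min post-exposure recordings at 37 C. Value is percent change in spikes within network bursts versus baseline, DMSO negative control.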

[20] = CCTE_Shafer_MEA_acute_cross_correlation_area: CCTE's Neural Acute Assay for Area of Cross Correlation, Shafer Lab (AID 2284024);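 further: area under pooled inter-electrode spike cross-correlation near zero lag as percent change from own baseline; curves fitted for loss of cross-correlation area so actives lower synchrony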
Summary of the method: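 Primary rat cortical neurons on 48-well MEA plates (16 electrodes/well) were recorded 40 min at baseline on DIV 13 or 15, then 40 min with compound (0.03-40 uM) at 37 C; cross-correlation area expressed as percent change from baseline.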

[21] = CCTE_Shafer_MEA_acute_cross_correlation_HWHM: CCTE's Neural Acute Assay for Cross Correlation at Half Width at Half Maximum, Shafer Lab (AID 2284026);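 further: percent change per well from pre-dose baseline in spike cross-correlogram half width; hits are a decrease in cross-correlogram half width relative to DMSO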
Summary of the method: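 Primary rat cortical neurons on 16-electrode MEA wells; 40-min baseline on DIV 13 or 15, then 40-min recording with compound (0.03-40 uM) at 37 C. HWHM of spike cross-correlogram expressed as percent change from baseline per well, DMSO reference.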

[22] = CCTE_Shafer_MEA_acute_synchrony_index: CCTE's Neural Acute Assay for Synchrony, Shafer Lab (AID 2284027);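 further: fitted for loss of signal so actives lower synchrony relative to DMSO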
Summary of the method: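 Readout is percent change in the unitless network synchrony index (0 low, 1 high) between a 40-min baseline and a 40-min recording in compound. Cultures were primary rat cortical neurons on MEAs, treated at 0.03-40 uM on DIV 13 or 15.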

[23] = CCTE_Shafer_MEA_dev_per_burst_spike_percent: CCTE's Neural Network Formation Assay for Percent of Spikes in a Burst, Shafer Lab (AID 2284032);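 further: fitted as a decrease in burst spike percentage below DMSO baseline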
Summary of the method: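 Rat primary cortical neurons on 16-electrode MEA wells, dosed from plating day 0 for 12 days with renewal on DIV 5 and 9; spikes-in-bursts percentage averaged over bursting electrodes, collapsed as AUC across days 5, 7, 9, 12; loss direction versus DMSO.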

[24] = CCTE_Shafer_MEA_dev_active_electrodes_number: CCTE's Neural Network Formation Assay for Number of Active Electrodes, Shafer Lab (AID 2284040; active means hit-call score of the fitted dose curve at least 0.9, where 1 is the maximum;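 further: potency for loss of active electrodes versus DMSO so lower counts are hits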)
Summary of the method: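 Primary rat cortical neurons on 16-electrode MEA wells, exposed from day 0 through day 12 with compound renewed at DIV 5 and 9 feeds. Active electrodes (mean firing ≥5 spikes/min) counted at DIV 5, 7, 9, 12; trapezoidal AUC across days, loss-of-signal versus DMSO.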

[25] = CCTE_Shafer_MEA_dev_burst_rate: CCTE's Neural Network Formation Assay for Burst Rate, Shafer Lab (AID 2284042);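 further: potency for loss of burst rate below DMSO control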
Summary of the method: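 Rat primary cortical cultures on PEI/laminin MEA; compound from plating, re-dosed at DIV 5, 9 media change. Single-electrode bursts/recording length, well mean of active electrodes; AUC over DIV 5–12 recordings; loss-of-signal vs DMSO.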

[26] = CCTE_Shafer_MEA_dev_bursting_electrodes_number: CCTE's Neural Network Formation Assay for Number of Bursting Electrodes, Shafer Lab (AID 2284043; active means hit-call score of the fitted dose curve at least 0.9, where 1 is the maximum;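 further: potency is for loss of bursting electrodes relative to DMSO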)
Summary of the method: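 Primary rat cortical neurons were cultured on PEI-coated 48-well MEA plates (16 electrodes/well) and exposed from plating through day 12, with compound renewed at feeds on DIV 5 and 9. Electrodes bursting ≥1 per 2 min were counted on DIV 5, 7, 9, 12; trapezoidal AUC taken.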

Measured: AC50

Chain of Cellular tumor antigen p53 (Homo sapiens) (P04637 whole entry, looked up): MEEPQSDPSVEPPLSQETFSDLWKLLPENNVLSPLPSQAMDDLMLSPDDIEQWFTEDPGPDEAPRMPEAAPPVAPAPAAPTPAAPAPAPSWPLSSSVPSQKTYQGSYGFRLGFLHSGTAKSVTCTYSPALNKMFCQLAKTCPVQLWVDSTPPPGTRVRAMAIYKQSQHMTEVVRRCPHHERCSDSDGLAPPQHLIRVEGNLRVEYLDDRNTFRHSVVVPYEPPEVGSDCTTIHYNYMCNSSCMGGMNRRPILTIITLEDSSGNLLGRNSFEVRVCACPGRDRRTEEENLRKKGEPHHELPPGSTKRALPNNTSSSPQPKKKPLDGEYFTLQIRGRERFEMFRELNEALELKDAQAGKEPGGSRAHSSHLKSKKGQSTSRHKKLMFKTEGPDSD

CN(C)C(=O)C(CCN1CCC(O)(c2ccc(Cl)cc2)CC1)(c1ccccc1)c1ccccc1
inactive: [1] | [2] | [3] | [4] | [6] | [7] | [8] | [13] | [16] | [17] | [18] | [19] | [20]
active: [5] 26.6 µM | [9] 0.291 µM | [10] 0.291 µM | [11] 0.147 µM | [12] 0.165 µM | [14] 2.27 µM | [15] 0.068 µM | [21] 2.31 µM | [22] 2.29 µM | [23] 514 nM and 244 nM and 1.49 µM | [24] 385 nM and 196 nM and 1.21 µM | [25] 41.8 nM and 92.4 nM and 335 nM | [26] 117 nM and 63.8 nM and 1.19 µM
